Data as given in PubChem BioAssay (NCI).
About 83,000 compounds went through this panel and 20% of them were active in at least one assay; those are over-represented in the sample as a whole.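 Cells were grown in 96-well plates and exposed to the test compound at a single concentration for 48 hours; results are reported as percent growth, with values below 10 considered active.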 Values without a mark were called inactive. Activity calls are given as the source filed them.

System: HL-60(TB) leukemia
Experiment: NCI-60 one-dose screen, 48 h (100 = growth as untreated, 0 = no growth, -100 = all killed)
Conditions: 10 µM unless noted

## O=C1c2ccc3c4c(ccc(c24)C(=O)N1CCCNCc1ccccc1F)C(=O)N(CCCNCc1ccccc1F)C3=O
  growth: -59% (active)

## COc1cc(NC(=O)Nc2cnc(Nc3ccc(N4CCOCC4)cc3)nc2Oc2ccc(F)cc2)cc(OC)c1
  growth: 65.4%

## COc1ccc(OC)c(/C=C/[C@H]2O[C@@H](C)[C@H](O)[C@@H]2O)c1
  growth: 88.3%

## Nc1nccc(OCCO)n1
  growth: 88.5%

## Clc1nc(Cl)c2ncn(CCOCCn3cnc4c(Cl)nc(Cl)nc43)c2n1
  growth: -70.6% (active)

## O=C(N/N=C/c1coc2ccccc2c1=O)c1cc2oc(-c3ccccc3)cc2[nH]1
  growth: 99%

## COc1ccc(/C=N/c2cc(C(C)(C)C)nn2-c2ccccc2)cc1
  growth: 88.3%

## FC(F)(F)c1cccc(Nc2nc(-c3ccccc3)nc3ncccc23)c1
  growth: -57.8% (active)

## Cc1ccc(-c2nc3nc(-c4ccccc4)nc(N4CCCN(S(C)(=O)=O)CC4)c3o2)cc1
  growth: 99.6%

## CC(C)CC(NC(=O)CN(Cc1ccccc1)S(C)(=O)=O)C(=O)O (centres undefined)
  growth: 94.8%

## C=CCn1c(SCC(=O)Nc2ccc(C(=O)/C=C/c3ccc(Cl)cc3)cc2)nnc1-c1cc(OC)c(OC)c(OC)c1
  growth: 97.7%

## Cc1ccc(S(=O)(=O)c2c(COC(=O)c3cccc(C)c3)c(-c3ccccc3)nn2C)cc1
  growth: 30.2%

## C/C=C(\C)C(=O)N[C@H]1CC[C@]2(C)C3CC[C@@]4(C)C(CC[C@@H]4C(C)N(C)C)C3CCC2[C@H]1OC(C)=O (some centres undefined)
  growth: 18.2%

## CC(=O)N1N=C(c2ccc(Nc3nc(Nc4ccc(F)cc4)nc(Nc4ccc(Cl)cc4)n3)cc2)CC1c1ccc(Cl)cc1 (centres undefined)
  growth: 166%

## COc1cc(NCCCCCN=C(N)NC(N)=NC(C)C)c2ncccc2c1
  growth: 1.51% (active)

## C/C=C/C=N/NC(=S)Nc1ccccc1
  growth: 81.7%

## CCn1c2ccccc2c2ccc(C(C)=O)cc21
  growth: 118%

## COc1cc2cc(c1Cl)N(C)C(=O)C[C@H](OC(=O)[C@H](C)N(C)C(=O)CCS)C[C@]1(C)O[C@H]1[C@H](C)[C@@H]1C[C@@](O)(NC(=O)O1)[C@H](OC)/C=C/C=C(\C)C2
  growth: -28% (active)

## CC(C)(C)CC(C)(C)c1ccc(O)c(Cc2ccc(Cl)cc2Cl)c1
  growth: -61.6% (active)

## O=c1[nH]nc(-c2ccc(Cl)cc2)cc1Cc1cccc([N+](=O)[O-])c1
  growth: 109%

## C=C(C)[C@@H]1CC[C@]2(C(=O)NC(COC(=O)C(Cl)Cl)(COC(=O)C(Cl)Cl)COC(=O)C(Cl)Cl)CC[C@]3(C)[C@H](CC[C@@H]4[C@@]5(C)CC[C@H](OC(C)=O)C(C)(C)[C@@H]5CC[C@]43C)[C@@H]12
  growth: 16.7%

## COc1ccc(-n2nc3c(c2-c2ccc(OC)c(OC)c2)-c2oncc2CC3)cc1
  growth: 88.4%

## N#Cc1cc(-c2ccnc(Nc3ccc(NC(=O)CCl)cc3)n2)ccc1N1CCCC1
  growth: -49.2% (active)

## C=CC[C@]1(O)CC[C@H]2[C@@H]3CCc4cc(O)ccc4[C@H]3CC[C@@]21C
  growth: 75.1%

## O=S(Cc1ccccc1)/C(=C/NC(=S)Nc1ccccc1)c1ccccc1 (centres undefined)
  growth: 106%

## O=C(O)c1cccc2c1Cc1cc([N+](=O)[O-])ccc1-2
  growth: 120%

## Cn1cc(-c2csc(-c3ccccc3)n2)c2cccnc21
  growth: 3.19% [100 µM] (active)

## Nc1[nH]nc(Nc2ccccc2)c1-c1nc2ccccc2s1
  growth: 16.6%

## O=C(Nc1ncc(Cc2ccccc2Cl)s1)c1cccs1
  growth: 58.5%

## Cc1ccc(C(SCC(N)C(=O)O)(c2ccccc2)c2ccc(C)cc2)cc1 (centres undefined)
  growth: -36% (active)

## O=C(O)/C=C/C(=O)Nc1cccc(Cn2nnc3cc(Cl)c(Cl)cc32)c1
  growth: 112%

## COc1cc(OCc2cccc(-c3ccc4c(c3)OCCO4)c2C)cc(OC)c1C=O
  growth: 64%

## Cc1nc2ccccc2c(/C=C/c2ccccc2)c1C(=O)/C=C/c1ccc(Cl)cc1
  growth: 1.63% (active)

## Cc1oc2c(C)c3oc(=O)cc(C)c3cc2c1CCl
  growth: 70.8%
